According to PubChem BioAssay AID1159580 (chemical genetic matrix, 2015):
Several values for one entry are separate records, joined by “and”; a condition that tells them apart may be missing. Equal entries are not always repeated. Out of some 5,500 compounds screened, about 2,000 (36%) were called active. Inconclusive results (about 18%) are left out. No stated cut-off is given here; in the data, active means normalized growth mostly below about 0.91 (no sharp cut-off); inconclusive means no clear call, values can overlap the other calls; inactive means mostly above about 0.92. The list shows a part of the results.

Assay: chemical genetic growth profiling, strain panel (AID 1159580);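 further: tested at 20 µM; growth read once vehicle control cultures reached saturation at 30 °C; 1 = growth at the plate median or of vehicle wells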
Conditions: S. cerevisiae deletion strains, growth OD
[1] = locus YAL013W, strain DEP1, stronger effect = lower value
[2] = locus YBR229C, strain ROT2, stronger effect = lower value
[3] = locus YDL101C, strain DUN1, stronger effect = lower value
[4] = locus YDR150W, strain NUM1, stronger effect = lower value
[5] = locus YEL061C, strain CIN8, stronger effect = lower value
[6] = locus YGR078C, strain PAC10, stronger effect = lower value
[7] = locus YHR030C, strain SLT2, stronger effect = lower value
[8] = locus YHR087W, strain rtc3, stronger effect = lower value
[9] = locus YJR043C, strain POL32, stronger effect = lower value
[10] = locus YJR075W, strain HOC1, stronger effect = lower value
[11] = locus YLR039C, strain RIC1, stronger effect = lower value
[12] = locus YLR058C, strain SHM2 (second series), stronger effect = lower value
[13] = locus YLR085C, strain ARP6, stronger effect = lower value
[14] = locus YLR262C, strain YPT6, stronger effect = lower value
[15] = locus YML094W, strain GIM5, stronger effect = lower value
[16] = locus YMR219W, strain ESC1, stronger effect = lower value
[17] = locus YMR263W, strain SAP30, stronger effect = lower value
[18] = locus YNL153C, strain GIM3, stronger effect = lower value
[19] = locus YNL298W, strain CLA4 (second series), stronger effect = lower value
[20] = locus YNL322C, strain KRE1, stronger effect = lower value
[21] = locus YNR030W, strain Alg12, stronger effect = lower value
[22] = locus YOL006C, strain TOP1, stronger effect = lower value
[23] = locus YPL055C, strain LGE1, stronger effect = lower value
[24] = locus YPL241C, strain CIN2, stronger effect = lower value
[25] = locus YPR135W, strain CTF4, stronger effect = lower value
[26] = locus YHR079C, strain IRE1, stronger effect = lower value
[27] = locus YJL095W, strain BCK1, stronger effect = lower value
[28] = locus YJR066W, strain TOR1, stronger effect = lower value
[29] = locus YLR113W, strain HOG1, stronger effect = lower value
[30] = locus YNL183C, strain NPR1, stronger effect = lower value
[31] = locus YOR231W, strain MKK1, stronger effect = lower value
[32] = locus YPL256C, strain CLN2, stronger effect = lower value
[33] = locus YAR019C, strain CDC15, stronger effect = lower value
[34] = locus YBL105C, strain PKC1, stronger effect = lower value
[35] = locus YBR135W, strain CKS1, stronger effect = lower value
[36] = locus YBR136W, strain MEC1, stronger effect = lower value
[37] = locus YBR160W, strain CDC28, stronger effect = lower value
[38] = locus YDL017W, strain CDC7, stronger effect = lower value
[39] = locus YDL028C, strain MPS1, stronger effect = lower value
[40] = locus YDL108W, strain KIN28, stronger effect = lower value
[41] = locus YDL132W, strain cdc53, stronger effect = lower value
[42] = locus YDL214C, strain PRR2, stronger effect = lower value
[43] = locus YDR052C, strain DBF4, stronger effect = lower value
[44] = locus YDR054C, strain cdc34, stronger effect = lower value
[45] = locus YDR226W, strain ADK1, stronger effect = lower value
[46] = locus YDR477W, strain SNF1, stronger effect = lower value
[47] = locus YER123W, strain YCK3, stronger effect = lower value
[48] = locus YER133W, strain GLC7, stronger effect = lower value
[49] = locus YFL009W, strain cdc4, stronger effect = lower value
[50] = locus YFL029C, strain CAK1, stronger effect = lower value
[51] = locus YFR003C, strain YPI1, stronger effect = lower value
[52] = locus YFR019W, strain FAB1, stronger effect = lower value
[53] = locus YFR028C, strain CDC14, stronger effect = lower value
[54] = locus YGR040W, strain KSS1, stronger effect = lower value
[55] = locus YGR052W, strain FMP48, stronger effect = lower value
[56] = locus YGR092W, strain DBF2, stronger effect = lower value
[57] = locus YHR082C, strain KSP1, stronger effect = lower value
[58] = locus YHR205W, strain SCH9, stronger effect = lower value
[59] = locus YIL147C, strain SLN1, stronger effect = lower value
[60] = locus YJL128C, strain PBS2, stronger effect = lower value
[61] = locus YJL157C, strain FAR1, stronger effect = lower value
[62] = locus YJR016C, strain ILV3, stronger effect = lower value
[63] = locus YJR066W, strain TOR1 (second series), stronger effect = lower value
[64] = locus YKL048C, strain ELM1, stronger effect = lower value
[65] = locus YKL067W, strain YNK1, stronger effect = lower value
[66] = locus YKL101W, strain HSL1, stronger effect = lower value
[67] = locus YKL193C, strain SDS22, stronger effect = lower value
[68] = locus YKL203C, strain TOR2, stronger effect = lower value
[69] = locus YLR133W, strain CKI1, stronger effect = lower value
[70] = locus YLR403W, strain SFP1, stronger effect = lower value
[71] = locus YML070W, strain DAK1, stronger effect = lower value
[72] = locus YMR001C, strain CDC5, stronger effect = lower value
[73] = locus YMR205C, strain PFK2 (second series), stronger effect = lower value
[74] = locus YMR277W, strain FCP1, stronger effect = lower value
[75] = locus YNL006W, strain LST8, stronger effect = lower value
[76] = locus YNL020C, strain ARK1, stronger effect = lower value
[77] = locus YNL161W, strain CBK1, stronger effect = lower value
[78] = locus YNL207W, strain RIO2, stronger effect = lower value
[79] = locus YNL222W, strain SSU72, stronger effect = lower value
[80] = locus YNL307C, strain MCK1 (second series), stronger effect = lower value
[81] = locus YOL078W, strain AVO1, stronger effect = lower value
[82] = locus YOL136C, strain PFK27, stronger effect = lower value
[83] = locus YOR061W, strain CKA2, stronger effect = lower value
[84] = locus YOR119C, strain RIO1, stronger effect = lower value
[85] = locus YOR329C, strain SCD5, stronger effect = lower value
[86] = locus YPL031C, strain PHO85, stronger effect = lower value
[87] = locus YPL153C, strain RAD53, stronger effect = lower value
[88] = locus YPL204W, strain HRR25, stronger effect = lower value
[89] = locus YPL209C, strain IPL1, stronger effect = lower value
[90] = locus YPR025C, strain CCL1, stronger effect = lower value
[91] = locus YPR106W, strain ISR1, stronger effect = lower value
[92] = locus YPR111W, strain DBF20, stronger effect = lower value
[93] = strain NNK1, stronger effect = lower value
[94] = strain TSCII, stronger effect = lower value

Measured: normalized growth

CC1CN=C(NC2CCCCC2)S1 (stereo unspecified)
inactive: [1] 0.987 | [2] 1 | [3] 0.977 | locus YDL134C, strain PPH21, stronger effect = lower value 1.01 | [4] 0.947 | [5] 1.01 | [6] 0.998 | [7] 0.997 | [8] 1.02 | locus YJL187C, strain SWE1, stronger effect = lower value 1.01 | [9] 0.982 | [10] 0.998 | [11] 1.05 | [12] 0.988 | [13] 1.02 | [14] 1.04 | [15] 1 | [16] 1.01 | [17] 0.93 | [18] 1.01 | [19] 1.02 | [20] 0.99 | [21] 1 | [22] 1.01 | [23] 0.874 | [24] 1.01 | [25] 1.01

C[N+]1(C)C2CCC1CC(OC(=O)C(CO)c1ccccc1)C2 (stereo unspecified)
inactive: locus YAL040C, strain CLN3, stronger effect = lower value 1.04 and 1.01 | locus YCL061C, strain MRC1 (second series), stronger effect = lower value 1 | locus YDR363W, strain ESC2, stronger effect = lower value 0.993 | locus YER002W, strain NOP16, stronger effect = lower value 1 and 0.996 | [6] 1.02 | [7] 0.972 | [26] 0.976 | [27] 1 | [28] 0.917 | [10] 1 | [29] 0.989 | locus YNL128W, strain TEP1, stronger effect = lower value 1.01 | [18] 1.01 | locus YNL175C, strain NOP13, stronger effect = lower value 1.01 | [30] 0.929 | locus YNL197C, strain WHI3, stronger effect = lower value 1.02 and 1.01 | locus YNL224C, strain SQS1, stronger effect = lower value 1.01 and 0.997 | [20] 1.03 and 1.02 | locus YOR083W, strain WHI5 (second series), stronger effect = lower value 1.02 | [31] 0.968 | [32] 0.957

COc1cc(C2SCCS2)cc(Br)c1OC(=O)NC(=O)c1c(Cl)cccc1Cl
inactive: [33] 0.965 | [34] 0.955 | [35] 0.968 | [36] 0.954 | [37] 0.956 | [38] 0.958 | [39] 0.962 | [3] 0.952 | [40] 0.953 | [41] 0.962 | [42] 0.953 | [43] 0.966 | [44] 0.955 | [45] 0.937 | [46] 0.939 | [47] 0.936 | [48] 0.936 | [49] 0.956 | [50] 0.974 | [51] 0.948 | [52] 0.966 | [53] 0.968 | [54] 0.936 | [55] 0.988 | [56] 0.919 | [26] 0.985 | [57] 1.06 | [58] 0.987 | [59] 0.963 | [27] 0.958 | [60] 0.916 | [61] 0.909 | [62] 0.966 | [63] 0.926 | [28] 1.02 | [64] 0.951 | [65] 0.943 | [66] 0.957 | [67] 0.974 | [68] 0.974 | [29] 1 | [69] 0.942 | [70] 0.905 | [71] 0.962 | [72] 0.962 | [73] 0.954 | [74] 0.966 | [75] 0.967 | [76] 0.942 | [77] 0.951 | [30] 0.997 | [78] 0.964 | [79] 0.975 | [80] 0.937 | [81] 0.96 | [82] 0.937 | [83] 0.934 | [84] 0.994 | [31] 0.993 | [85] 0.956 | [86] 0.905 | [87] 0.941 | [88] 0.876 | [89] 0.963 | [32] 1.07 | [90] 0.966 | [91] 0.957 | [92] 0.933 | [93] 0.957 | [94] 0.958
active: [7] 1.15 [resistant]

COC(=O)C(Cc1c[nH]c2ccccc12)NC(=O)c1c(Cl)cccc1Cl (stereo unspecified)
inactive: [1] 1 | [2] 0.992 | [3] 0.993 | [4] 0.993 | [5] 1.01 | [6] 0.994 | [7] 0.97 | [8] 0.985 | [9] 1 | [10] 0.994 | [11] 0.996 | [12] 1.01 | [13] 0.981 | [14] 1 | [15] 1 | [16] 1 | [17] 0.994 | locus YMR307W, strain GAS1, stronger effect = lower value 0.915 | [18] 0.993 | [19] 1 | [20] 0.99 | [21] 0.999 | [22] 0.937 | [23] 0.988 | [24] 0.999 | [25] 0.963

CC(C)c1cccc(C(C)C)c1OC(=O)NC(=O)c1c(Cl)cccc1Cl
inactive: [33] 0.98 | [34] 0.984 | [35] 0.983 | [36] 0.989 | [37] 0.985 | [38] 0.985 | [39] 0.989 | [3] 0.971 | [40] 0.985 | [41] 0.985 | [42] 0.974 | [43] 0.978 | [44] 0.977 | [45] 0.975 | [46] 0.982 | [47] 0.942 | [48] 0.983 | [49] 0.99 | [50] 0.979 | [51] 0.982 | [52] 0.969 | [53] 0.988 | [54] 0.979 | [55] 1.01 | [56] 0.992 | [7] 0.966 | [26] 0.911 | [57] 1.04 | [58] 0.945 | [59] 0.988 | [27] 0.956 | [60] 0.928 | [61] 0.957 | [62] 0.985 | [63] 0.945 | [28] 1.03 | [64] 0.986 | [65] 0.966 | [66] 0.956 | [67] 0.99 | [68] 1.01 | [29] 0.866 | [69] 0.96 | [70] 0.962 | [71] 0.972 | [72] 0.986 | [73] 0.98 | [74] 0.986 | [75] 0.982 | [76] 0.957 | [77] 0.976 | [30] 0.979 | [78] 0.98 | [79] 0.987 | [80] 0.958 | [81] 0.985 | [82] 0.945 | [83] 0.972 | [84] 1.04 | [31] 0.945 | [85] 0.971 | [86] 0.954 | [87] 0.984 | [88] 0.943 | [89] 0.991 | [32] 0.919 | [90] 0.982 | [91] 0.978 | [92] 0.96 | [93] 0.962 | [94] 0.978
